# Sampled rows, rich in hits. Any-hit rate of the full collection: about 18%.
# TGFb inhibitor: blocks TGF-b signaling; HepG2 CAGA-GFP TGF-b/SMAD3 reporter, GFP fluorescence, 18 h; TGF-beta stimulated, 500 pg/mL final; actives 1.2% (n = 410,000); Potency, µM (series often up to 46.1 µM), inactives show at the highest dose activity, negative = inhibition, most hits filed as inhibitors; also: potency is read from the fitted curve at half-maximal effect; % is scaled to controls: 0 for no effect and ±100 for the full control effect; nearly all actives have a fitted effect of over 65% in size
#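 Inhibition of TGF-beta-driven CAGA-GFP reporter expression in HEPG2 cells is measured by cellular GFP fluorescence after 18 h stimulation with 500 pg/mL recombinant TGF-beta in 1% FBS medium at 37 degrees C.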
# DT40 TDP1 CPT: growth inhibition of DT40 Tdp1-/-;hTDP1 cells with camptothecin (screen for TDP1 inhibitors) | chicken DT40 Tdp1-/-;hTDP1 cells + 20 nM CPT, ATP luminescence, 48 h | actives 12% (n = 420,000) | Potency, µM (titrated, usually from 46.2 µM), for the others: at the top dose activity change, negative = growth inhibition, hits mostly inhibitors | AID 686979; also: potency is read from the fitted curve at half-maximal effect; % is scaled to controls: 0 for no effect and ±100 for the full control effect; nearly all actives have a fitted effect of over 55% in size
#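 Cell growth measured by CellTiter-Glo luminescence after a minimum 48 h, 37 C compound exposure with 20 nM CPT in Tdp1-knockout DT40 cells stably expressing hTDP1, seeded 400/well; qHTS titration format.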
# DT40 TDP1 no CPT: qHTS for Inhibitors of human tyrosyl-DNA phosphodiesterase 1 (TDP1): qHTS in cells in absence of CPT; DT40 Tdp1-/- hTDP1 cells, no CPT, ATP luminescence, 48 h; Potency, µM (titrated, usually from 46.2 µM), inactives show at the highest dose activity change, negative = growth inhibition, most hits filed as inhibitors; actives 15% (n = 420,000); AID 686978, 2013; also: potency is read from the fitted curve at half-maximal effect; % is scaled to controls: 0 for no effect and ±100 for the full control effect; nearly all actives have a fitted effect of over 55% in size
#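 Seeded 400 DT40-hTDP1 cells/well (vehicle DMSO, no 20 nM CPT); pinned compounds; ≥48 hr at 37 °C; CellTiter-Glo luminescence as viability measure.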
# IL-1B inflam inh: inhibitors of inflammasome signaling (IL-1 beta secretion). actives 4.7% (n = 360,000). THP-1 LPS/ATP IL-1B secretion, AlphaLISA, 16 h; active compounds read low. AID 743279. activity change, % at 57.5 µM; in the data active = activity change below about -50%; inconclusive = mostly about -30% to -49%; also: % is scaled to controls: 0 for no effect and ±100 for the full control effect
#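 Secreted IL-1B measured by AlphaLISA bead assay after 16 h compound exposure of THP-1 cells; compounds (final up to 57.5 uM) added 1 h before LPS (250 ng/mL) and ATP (1.25 mM) stimulation; lower signal means less secretion.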
# HepG2 tox-1: counter-screen for TGF-b inhibitors: cytotoxicity in HepG2 cells. HepG2 CAGA-GFP viability, ATP luminescence, 18 h. Potency, µM (doses to about 46.1 µM), for inactives: at the top dose activity change, negative = cytotoxicity, hits mostly cytotoxic. actives 0.76% (n = 410,000). AID 588856; also: potency is read from the fitted curve at half-maximal effect
#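 HepG2 CAGA-GFP cells (1000/well, DMEM with 1% FBS) received compound, then TGF-beta at 500 pg/mL final, and were incubated 18 hours at 37 degrees C. Viability was read by CellTiter-Glo luminescence. Media-only wells were set as complete cell-killing and DMSO as no toxicity.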
# TDP1 block: inhibitors of human tyrosyl-DNA phosphodiesterase TDP1; Q9NUW8; recombinant TDP1, AlphaScreen DNA substrate cleavage; Potency, µM (doses to about 130 µM), for inactives: at the highest dose activity change, negative = inhibition, hits mostly inhibitors; actives 0.28% (n = 350,000); also: potency is read from the fitted curve at half-maximal effect; % is scaled to controls: 0 for no effect and ±100 for the full control effect; nearly all actives have a fitted effect of over 40% in size
# Target sequence (Q9NUW8 whole entry, looked up): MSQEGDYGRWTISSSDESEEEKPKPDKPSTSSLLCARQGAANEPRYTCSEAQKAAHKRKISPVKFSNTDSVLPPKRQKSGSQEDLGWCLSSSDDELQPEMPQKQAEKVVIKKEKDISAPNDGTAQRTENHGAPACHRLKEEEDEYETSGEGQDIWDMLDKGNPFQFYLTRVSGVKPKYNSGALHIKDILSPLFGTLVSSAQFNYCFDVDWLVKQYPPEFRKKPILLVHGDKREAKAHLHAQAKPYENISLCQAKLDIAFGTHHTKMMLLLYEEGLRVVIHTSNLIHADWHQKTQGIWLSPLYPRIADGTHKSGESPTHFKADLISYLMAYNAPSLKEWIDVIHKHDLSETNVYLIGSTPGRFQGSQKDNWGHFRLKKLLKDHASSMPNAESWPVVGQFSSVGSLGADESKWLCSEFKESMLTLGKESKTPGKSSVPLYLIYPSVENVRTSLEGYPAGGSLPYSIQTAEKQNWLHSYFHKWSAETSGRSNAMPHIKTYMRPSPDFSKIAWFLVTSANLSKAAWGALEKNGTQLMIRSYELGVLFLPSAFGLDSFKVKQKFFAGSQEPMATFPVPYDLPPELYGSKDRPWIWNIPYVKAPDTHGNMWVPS
#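 Tdp1 1 nM final; 15 min RT w/ cpd; substrate 15 nM, 5 min; beads 10 ug/ml, 10 min; AlphaScreen read. Neg ctrl: no enzyme.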
# TGFb CAGA inh: confirmation of TGF-b signaling inhibitors in HepG2 reporter cells. HepG2 CAGA-GFP TGF-b reporter, GFP fluorescence, 18 h; cells stimulated with TGF-beta, 500 pg/mL. actives 63% (n = 1,600). Potency, µM (doses to about 46.1 µM), for inactives: at the highest dose activity, negative = inhibition, usual class: inhibitors. shares compounds with TGFb inhibitor; also: potency is read from the fitted curve at half-maximal effect; % is scaled to controls: 0 for no effect and ±100 for the full control effect; nearly all actives have a fitted effect of over 65% in size
# HepG2 tox-2: HepG2 cytotoxicity, TGF-b inhibitor counterscreen; HepG2 CAGA-GFP viability, ATP luminescence, 18 h; cells stimulated with TGF-beta, 500 pg/mL; AID 720535; shares compounds with TGFb inhibitor; actives 27% (n = 1,600); Potency, µM (series often up to 46.1 µM), without a hit: at the highest dose activity, negative = cytotoxicity, usual class: inhibitors; also: potency is read from the fitted curve at half-maximal effect; % is scaled to controls: 0 for no effect and ±100 for the full control effect; nearly all actives have a fitted effect of over 70% in size
# TGFb CCL64 inh: blocks TGF-b signaling in CCL64 reporter cells; shares compounds with TGFb inhibitor; CCL64 CAGA-GFP reporter, TGF-b stimulated, GFP fluorescence, 18 h; Potency, µM (series often up to 46.1 µM), for inactives: at the highest dose activity, negative = inhibition, actives largely listed as inhibitors; actives 41% (n = 1,600); also: potency is read from the fitted curve at half-maximal effect; nearly all actives have a fitted effect of over 65% in size
# TGFb COP inh: TGF-b inhibition validated with COP promoter. HepG2 COP-GFP TGF-b reporter, GFP fluorescence, 18 h; cells stimulated by added recombinant TGF-beta. shares compounds with TGFb inhibitor. Potency, µM (series often up to 46.1 µM), inactives show at the top dose activity, negative = inhibition, most hits filed as inhibitors. actives 3% (n = 1,600). AID 720537; also: potency is read from the fitted curve at half-maximal effect; nearly all actives have a fitted effect of over 70% in size
# Numbers without * were called inactive; i = inactive; ? = inconclusive; nt = no result shown; ! = not active in a repeat; [ ] = dose if it differs, or a comment. Unless noted, calls follow the shape of the dose curve; as a rule, active = well fitted curve in the direction sought with a large enough effect; inconclusive = small, poorly fitted or top-dose-only effect, or another doubt; inactive = no such curve, though single readings can be large; an effect the other way counts as inactive or inconclusive.
SMILES,TGFb inhibitor,DT40 TDP1 CPT,DT40 TDP1 no CPT,IL-1B inflam inh,HepG2 tox-1,TDP1 block,TGFb CAGA inh,HepG2 tox-2,TGFb CCL64 inh,TGFb COP inh
CC1(C(=O)NCc2ccc3c(c2)OCO3)CCN1Cc1csc2ccccc12 (centres undefined),11.2µM*,?,?,-15.3,-33.8%,nt,16.4µM*,23.1µM*,3.66µM*,43.6%
COc1cccc(CNC(=O)C2CCN(S(=O)(=O)c3cccs3)CC2)c1,-0.1%,8.9%,-10.3%,6.4,0.3%,2.3%,nt,nt,nt,nt
CC(C)(C)c1nnc(NC(=O)CCS(=O)(=O)c2ccccc2)s1,7.08µM*,7.31µM*,23.1µM*,-102.6*,5.6%,nt,3.66µM*,-10.2%,?,29.5%
O=[N+]([O-])c1cccc2nc3ccccc3c(NCCCn3ccnc3[N+](=O)[O-])c12,0.112µM*,0.146µM*,0.184µM*,-101.5*,-5.3%,nt,0.103µM*,0.206µM*,0.164µM*,24.3%
COc1ccccc1NC(=O)CCCCCN1C(=O)c2cccc([N+](=O)[O-])c2C1=O,3.6%,-12.6%,?,22.3,-32.1%,nt,nt,nt,nt,nt
CSc1ccccc1C(=O)NCc1ccc2c(c1)OCO2,-5.8%,6.5%,-5.1%,-4.1,-22.1%,5.6%,nt,nt,nt,nt
COc1ccc(CC(=O)Nc2cccc(SC)c2)cc1,1.9%,?,-19.7%,-8.5,-6.8%,5.3%,nt,nt,nt,nt
COc1cccc2c1C(=O)c1c(O)c3c(c(O)c1C2=O)CC(O)(C(C)=O)CC3OC1CC(N(C)C)C(O)C(C)O1 (centres undefined),0.794µM*,0.0517µM*,0.082µM*,-101.2*,-42.5%,nt,0.259µM*,0.326µM*,1.03µM*,?
CCOc1cccc2sc(NC(=O)CCS(=O)(=O)c3ccccc3)nc12,14.1µM*,8.2µM*,8.2µM*,i,-8.5%,1.4%,11.6µM*,23.1µM*,18.4µM*,?
COC(=O)CC1C(C)(C)C(=O)C2CC3=C4CC(=O)OC(c5ccoc5)[C@]4(C)CCC3[C@@]1(C)C2=O (some centres undefined),nt,-13.3%,-7.5%,nt,nt,13.9%,nt,nt,nt,nt
Cc1ccc(Cl)cc1N(C)C(=O)Cn1ncc2c([nH]c3ccccc32)c1=O,6.2%,-20.7%,-18.6%,-5.5,-6.2%,0.2%,nt,nt,nt,nt
O=C(Nc1ccc(Br)cc1)c1cccc(S(=O)(=O)Nc2cnc3ccccc3c2)c1,12.6µM*,-28.7%,?,?,-26.9%,2.7%,8.2µM*,?,23.1µM*,91.9%
COc1ccccc1CN(C)CC(=O)NC(=O)NC1CCCCC1,4.5%,?,-1.1%,1.5,-30.6%,-0.3%,nt,nt,nt,nt
Cc1cc(OCC(=O)N2CCOCC2)ccc1[N+](=O)[O-],-10.0%,-11.3%,2.0%,0.0,-14.1%,nt,nt,nt,nt,nt
O=C(CSc1nc2c([nH]c3ccccc32)c(=O)n1-c1ccccc1)NCc1ccc(F)cc1,-21.0%,?,?,nt,-26.2%,7.7%,nt,nt,nt,nt
Cc1ccccc1-c1cc(C(=O)Nc2sc(C(=O)OC(C)C)c(C)c2C#N)c2ccccc2n1,3.55µM*,23.1µM*,20.6µM*,-26.6,-34.5%,11.7%,5.17µM*,1.46µM*,5.8µM*,55.0%
CCn1c(CCCOc2ccc(Cl)cc2Cl)nnc1SCC(=O)Nc1cc(F)ccc1C,12.6µM*,?,?,-59.4*,4.1%,1.8%,13µM*,?,-16.4%,-8.8%
C#Cc1ccc(NC(=O)C2(C)CCN2C(=O)c2ccccc2CCc2ccccc2)cc1 (centres undefined),?,?,?,-8.9,-26.7%,nt,?,-12.9%,?,2.3%
Cc1c(C(=O)NCCCN2CCCC2=O)cnn1-c1ncc2c(n1)-c1ccccc1CC2,nt,5.1%[9.04 µM],-18.0%,nt,nt,nt,nt,nt,nt,nt
C/C=C/C(=O)[C@@H](C)[C@@H](/C=C/C[Si](C)(C)C)c1ccccc1,-9.1%,nt,nt,nt,4.1%,13.8%,nt,nt,nt,nt
COc1ccc(-c2noc(N(c3cccc(Cl)c3)c3nc(-c4ccc(OC)c(OC)c4)no3)n2)cc1OC,?,-4.1%,-11.8%,nt,-20.4%,6.4%,nt,nt,nt,nt
O=C(/C=N/NC(=O)c1ccccc1Br)c1ccccc1,-0.2%,?,?,-5.7,-15.2%,0.0%,nt,nt,nt,nt
COc1ccccc1N1CCN(C(=O)c2ccc3c(Cl)c4c(nc3c2)CCCC4)CC1,11.2µM*,?,?,-87.1*,-15.3%,5.3%,6.51µM*,?,18.4µM*,38.8%
CCc1ccc2c(c1)NC(=O)C2(C)Cc1ccccc1OC (centres undefined),-8.7%,?,?,38.6,-9.8%,nt,nt,nt,nt,nt
Cc1ccc(NC(=O)C(C)c2ccc(-c3ccccc3)c(F)c2)cc1 (centres undefined),10µM*,?,7.31µM*,-9.1,-32.9%,4.9%,-10.1%,-13.5%,0.3%,-1.8%
COc1ccc(-c2cn[nH]c2-c2ccc(OCc3ccc([N+](=O)[O-])cc3)cc2O)cc1OC,8.91µM*,?,20.6µM*,?,-45.4%,nt,20.6µM*,?,?,23.3%
CCC(C)Nc1nc(-c2ccccn2)nc2ccccc12 (centres undefined),?,4.11µM*,3.66µM*,-20.3,-14.3%,nt,14.6µM*,?,11.6µM*,71.6%
Cc1onc(-c2ccccc2Cl)c1C(=O)Nc1cccc(-c2cn3cccnc3n2)c1,?,?,16.4µM*,0.0,0.0%,4.5%,?,7.9%,-28.8%,0.9%

# High-throughput results (PubChem)
